The values below come from PubChem BioAssay (NCI).

About 83,000 compounds went through this panel and 20% of them were active in at least one assay; those are over-represented in the sample as a whole.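 Step 1: grow cells in 96-well plates. Step 2: add test compound at a single concentration. Step 3: incubate 48 h. Step 4: record percent growth.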 The source made the active and inactive calls. Rule for the calls: active = growth percent below 10; inactive = the rest.

The subject of this assay is HL-60(TB) leukemia. The experiment in a line: NCI-60 one-dose screen, 48 h (100 = growth as untreated, 0 = no growth, -100 = all killed). To be noted: 10 µM unless noted.
Turning to `S=c1ssnc1-c1cccs1`, the growth is 95.1% (inactive).
Under `CN1CCN(C(=O)OCc2nc3c(N4CCOCC4)nc(Cl)nc3n2C)CC1` stands -53.4% (active).
Consider `Cc1ccc(/C=C(\C#N)C(=O)Nc2ncc(Cc3cc(Cl)ccc3Cl)s2)o1`, for which the growth is 22.5% (inactive).
The result for `ClCC#CCSc1ncnc2c1ncn2CC#CCCl` reads 8.79% (active); that for `N#C/C=C(\c1ccc([N+](=O)[O-])cc1)n1nnc2cc(Cl)c(Cl)cc21`, 13.3% (inactive); that for `COc1ccc(-c2cc(-c3ccc(Cl)cc3)nc(SCCCCCCC(=O)NO)n2)cc1`, -18.2% (active).
As to `COc1ccc2[nH]c(C(=O)OCc3ccc4c(Cl)cc(Cl)c(O)c4n3)cc2c1`, the growth was -30.4% (active).
The result for `Cn1c2ccccc2c2nnc(N/N=C/c3ccccn3)nc21` reads -46.1% (active).
Turning to `O=[N+]([O-])c1cccc(-c2nc3sccn3c2-c2ccnc(NCCCNS(=O)(=O)c3ccc(Cl)cc3)n2)c1`, the growth was 26.1% (inactive).
For the molecule `CC1(C)CC(=O)C2=C(C1)N(c1ccc(OC(F)(F)F)cc1)C(N)=C(C#N)C2c1ccc(Br)cc1F` (configuration not stated), the growth was 78.5% (inactive).
The result for `Nc1cc(C(=O)O)cc(C(=O)O)c1` reads 90.2% (inactive).
With `NC1=NC(c2ccccc2OS(=O)(=O)c2ccc(Br)cc2)n2c(nc3ccccc32)N1` (configuration not stated), the growth is 69.7% (inactive).
Turning to `COc1cc(OC)c(NC(=O)n2ncc3cc(Nc4ncnc5ccccc45)ccc32)cc1Cl`, the growth is 82.9% (inactive).
The result for `CCCCOc1nc2ccc(Cl)cc2cc1/C=C/C(=O)/C=C/c1ccc(OC)cc1` reads 89.5% (inactive); that for `CCn1cc(-c2cc(-c3ccc(Cl)cc3)nc(N)n2)c(-c2ccc(Br)cc2)n1`, 77.7% (inactive).
Under `CCN(CCNc1ccc(C)c2sc3cc(Cl)ccc3c(=O)c12)CC(C)(C)O` stands 81.4% (inactive).
The result for `CNC(=O)c1cccc(Cn2nc(C)c(NC(=O)c3ccc(COc4ccc(C(F)(F)F)cc4C)cc3)c2C)c1` reads 47.1% (inactive); that for `COc1cc2cc(Oc3ccc(NC(=O)Nc4ccc(F)c(C(F)(F)F)c4)cc3)c(C)nc2cc1OCCN1CCOCC1`, 19.3% (inactive); that for `N#Cc1c(-c2ccccc2)nc2c(c(-c3ccccc3)nn2-c2ccccc2)c1-c1ccc(N2CCCCC2)cc1`, 95.8% (inactive).
Regarding `Cc1cccc2c3c(sc12)C(c1ccc(Cl)cc1)C(C#N)=C(N)O3` (configuration not stated), the growth is -21% (active).
The result for `N#Cc1ccc(-n2nnc3ccccc32)cc1C#N` reads 108% (inactive); that for `CCOC(=O)c1[nH]c(=O)c2c(C)nc(-c3ccccc3)cc2c1O`, 111% (inactive).
Turning to `CCN1C(=O)N(CC)C2C1NN=c1s/c(=C\c3ccco3)c(=O)n12` (configuration not stated), the growth was -20.3% (active).
The result for `Nc1nc(N)c2c(n1)NC(c1cccc(Nc3ccnc4cc(C(F)(F)F)ccc34)c1)CC(c1ccccc1)=N2` (configuration not stated) reads 34.8% (inactive); that for `CC/C(=C\c1ccc(N(C)C)cc1)c1nc2ccccc2c(=O)[nH]1`, 179% (inactive).
Under `C=C(C)[C@@H]1CC[C@]2(CN)CC[C@]3(C)[C@H](CC[C@@H]4[C@@]5(C)CCC(=O)NC(C)(C)[C@@H]5CC[C@]43C)[C@@H]12` stands -50.5% (active); under `C[C@H](NC(=O)c1c(N)nn2cccnc12)c1cc2cccc(C#Cc3cnn(C)c3)c2c(=O)n1-c1ccccc1`, -18.2% (active); under `CCN=Cc1c(O)c(O)c(C(C)C)c2cc(C)c(-c3c(C)cc4c(C(C)C)c(O)c(O)c(C=NCC)c4c3O)c(O)c12`, 27.3% (inactive).
As for `COc1ccc(OC)c(C2C(C#N)=C(N)Oc3cc(O)ccc32)c1` (configuration not stated), the growth was 88.6% (inactive).
For the molecule `O=C1c2ccccc2-c2c1c1ccncc1c(=O)n2CCCn1ccnc1`, the growth is 35.7% (inactive).
With `CC(=O)OC[C@]12CC[C@@H]([C@@H](C)C(N)=O)[C@@H]1[C@H]1CC[C@@H]3[C@@]4(C)CC[C@H](OC(C)=O)C(C)(C)[C@@H]4CC[C@@]3(C)[C@]1(C)CC2`, the growth was -23.1% [100 µM] (active).
Under `COc1ccc(-n2nnc3c(sc4ccccc43)c2=O)cc1` stands 94.6% (inactive); under `O=C1OCC2=C1C(c1cccc(C(F)(F)F)c1)c1cc3c(cc1N2CCO)CCC3` (configuration not stated), -25.2% (active); under `CC(C)(N)COS(=O)(=O)O`, 94.4% (inactive).
For the molecule `CN1C(=O)/C(=C\c2c(Cl)cccc2Cl)c2ccccc21`, the growth is 80.9% (inactive).
With `OCC1OC(n2ccc3c(NO)ncnc32)C(O)C1O` (configuration not stated), the growth is -35.1% (active).
Regarding `N#Cc1ccc(NC(=O)Nc2nc3ccc(OC(F)(F)F)cc3s2)cc1`, the growth is -47% (active).
